Data as given in PubChem BioAssay (Tox21).
Results filed as inconclusive are left out. Calls of active or inactive are those of the source. Unless noted, calls come from the whole dose curve.

Assay: qHTS assay for small molecules that induce genotoxicity in human embryonic kidney cells expressing luciferase-tagged ATAD5 - cell viability (AID 651634); note: nearly all actives have a fitted effect of over 25% in size
Settings: HEK293T ATAD5-luc cells viability, CellTiter-Fluor, 15.5 h; series mostly up to 83.3 µM; activity, negative = cytotoxicity: at the top concentration
How it was run: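 Seeding of 2,000 HEK293T ATAD5-luciferase cells per well preceded pin-tool compound transfer. Plates sat 15.5 hr at 37C under 5% CO2, then fluorescence was read after 30 min with CellTiter-Fluor.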
% is set by controls: 0 for no effect and ±100 for the full control effect.

Compound | activity, negative = cytotoxicity | Potency
C=C(C)C(=O)OC | 14.5% (inactive) | 
CC1=CC[C@H](CC=O)C1(C)C | 8.69% (inactive) | 
COCCOCCOCCOC | 9.88% (inactive) | 
COc1ccc(OC)c(NC(=O)CC(C)=O)c1 | 17.1% (inactive) | 
CCCCC(=O)N(C)C | 3.1% (inactive) | 
C1=C\CC/C=C\CC/1 | 6.73% [at 95.3 µM] (inactive) | 
CCS(=O)(=O)CCn1c([N+](=O)[O-])cnc1C | -11% [at 39.1 µM] (inactive) | 
CC(Cl)COP(=O)(OCC(C)Cl)OCC(C)Cl (stereo not given) | 11.4% (inactive) | 
CCCCC(C)C(=O)O (stereo not given) | 18.5% (inactive) | 
CCCCC/C=C/CC(=O)OC | -12.1% (inactive) | 
NS(=O)(=O)c1ccc(Cl)c(S(N)(=O)=O)c1 | -14.9% (inactive) | 
F[Si-2](F)(F)(F)(F)F |  | inactive
Cc1ccccc1OCC1CO1 (stereo not given) | 8.89% [at 95.3 µM] (inactive) | 
Cc1nc(C)nc(N2C[C@@H](C)N(c3ccnc([C@@H](C)O)n3)[C@@H](C)C2)n1 | 11.6% (inactive) | 
O=C(O)c1ccccc1C(=O)OCc1ccccc1 | 9.63% (inactive) | 
C=COCCOCCOC=C | -11.9% (inactive) | 
CCCCCCCCOC(C)=O | 25.6% (inactive) | 
CC(=O)N(CC(O)CO)c1c(I)c(C(=O)NCC(O)CO)c(I)c(C(=O)NCC(O)CO)c1I (stereo not given) | 14.6% (inactive) | 
C=C[Si](C)(C)O[Si](C)(C)C=C | 11.4% (inactive) | 
CCCCC[Si](OCC)(OCC)OCC | -7.29% (inactive) | 
O=C(O)c1ccccc1C(=O)Nc1ccc(S(=O)(=O)Nc2nccs2)cc1 | 7.05% (inactive) | 

Assay: qHTS assay for small molecule disruptors of the mitochondrial membrane potential - cell viability (AID 720634);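 note: human HepG2 liver cancer cells; nearly all actives have a fitted effect of over 20% in size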
Settings: HepG2 viability, ATP luminescence (CellTiter-Glo), 1 h; series mostly up to 83.2 µM; activity change, negative = cytotoxicity: at the top concentration
How it was run: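 Measuring cytotoxicity alongside mitochondrial potential, the screen quantified ATP by luminescence in HepG2 cells after 1 hr compound incubation and a 30 min room-temperature CellTiter-Glo step.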

Compound | activity change, negative = cytotoxicity | outcome
O=C(COCCOCCOCC(=O)Nc1c(I)cc(I)c(C(=O)O)c1I)Nc1c(I)cc(I)c(C(=O)O)c1I | -1.14% (inactive) | 
C=C(C)C(=O)OC | 6.39% (inactive) | 
CC1=CC[C@H](CC=O)C1(C)C | 7.83% (inactive) | 
C=C(C)[C@@H]1CC[C@@H](C)C[C@@H]1O | 0.705% (inactive) | 
COCCOCCOCCOC | 5.95% (inactive) | 
COc1ccc(OC)c(NC(=O)CC(C)=O)c1 | 7.46% (inactive) | 
C1=C\CC/C=C\CC/1 | 10.2% [at 95.3 µM] (inactive) | 
CCS(=O)(=O)CCn1c([N+](=O)[O-])cnc1C | 6.02% [at 39.1 µM] (inactive) | 
CC(Cl)COP(=O)(OCC(C)Cl)OCC(C)Cl (stereo not given) | 6.09% (inactive) | 
CCCCC(C)C(=O)O (stereo not given) | 1.98% (inactive) | 
CCCCC/C=C/CC(=O)OC | 3.89% (inactive) | 
C=C(C)C(=O)OCCCCCCOC(=O)C(=C)C | 4.43% (inactive) | 
NS(=O)(=O)c1ccc(Cl)c(S(N)(=O)=O)c1 | 28.8% (inactive) | 
CC(C)SCc1ccco1 | 8.62% [at 39.1 µM] (inactive) | 
F[Si-2](F)(F)(F)(F)F |  | inactive
CCC(O)C(C)(C)C (stereo not given) | -5.85% [at 95.3 µM] (inactive) | 
Cc1ccccc1OCC1CO1 (stereo not given) | -6.06% [at 95.3 µM] (inactive) | 

Compound | activity change, negative = cytotoxicity | outcome
Cc1nc(C)nc(N2C[C@@H](C)N(c3ccnc([C@@H](C)O)n3)[C@@H](C)C2)n1 | 4.86% (inactive) | 
CC(=O)OC(C)c1ccccc1 (stereo not given) | 7.05% (inactive) | 
O=C(O)c1ccccc1C(=O)OCc1ccccc1 | 4.08% (inactive) | 
C=COCCOCCOC=C | 0.535% (inactive) | 
CCCCCCCCOC(C)=O | -12.2% (inactive) | 
CCN(Cc1cccc(S(=O)(=O)O)c1)c1ccccc1 | -6.31% (inactive) | 
O=C(CN1CCN(Cc2ccc3c(c2)OCO3)CC1)N1c2ccccc2Sc2ccccc21 | 7.6% (inactive) | 
CC(=O)N(CC(O)CO)c1c(I)c(C(=O)NCC(O)CO)c(I)c(C(=O)NCC(O)CO)c1I (stereo not given) | 8.97% (inactive) | 
CC1=NN(c2ccc(S(=O)(=O)O)cc2)C(=O)C1N=Nc1ccccc1 (stereo not given) | 6.27% (inactive) | 
C=CCOCC(CO)(COCC=C)COCC=C | 1.65% (inactive) | 
C=C[Si](C)(C)O[Si](C)(C)C=C | 7.55% (inactive) | 
CCCCC[Si](OCC)(OCC)OCC | -22.4% (inactive) | 
O=C(O)c1ccccc1C(=O)Nc1ccc(S(=O)(=O)Nc2nccs2)cc1 | 14.1% (inactive) | 
Nc1cc(S(=O)(=O)O)ccc1S(=O)(=O)O | 12.1% (inactive) | 
O=CN1CCOCC1 | 10.5% (inactive) | 
CCCCOC(=O)C(C)OC(=O)CCC (stereo not given) | 12.5% (inactive) | 
CC(=O)OC(C(=O)c1ccccc1)c1ccccc1 (stereo not given) | -7.3% [at 95.3 µM] (inactive) | 

Assay: qHTS assay for small molecule disruptors of the mitochondrial membrane potential (AID 720635; active = well fitted curve in the direction sought with a large enough effect in the repeat runs; an effect the other way counts as inactive or inconclusive; note: potency is the fitted concentration of half-maximal effect)
Settings: HepG2 mitochondrial membrane potential, Mito-MPS dye ratio; series mostly up to 83.2 µM; ratio activity, negative = MMP loss: at the top concentration
How it was run: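 HepG2 cells exposed to compound 1 hr at 37C, then Mito-MPS dye 30 min. Ratio read of aggregate (540/590 nm) versus monomer (490/535 nm) fluorescence.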

Compound | ratio activity, negative = MMP loss | Potency
O=C(COCCOCCOCC(=O)Nc1c(I)cc(I)c(C(=O)O)c1I)Nc1c(I)cc(I)c(C(=O)O)c1I | -12.8% (inactive) | 
C=C(C)C(=O)OC | 10.5% (inactive) | 
CC1=CC[C@H](CC=O)C1(C)C | -20.1% (inactive) | 
CCCCC(=O)N(C)C | 2.03% (inactive) | 
C1=C\CC/C=C\CC/1 | 17.1% [at 95.3 µM] (inactive) | 
CCS(=O)(=O)CCn1c([N+](=O)[O-])cnc1C | 12.1% [at 39.1 µM] (inactive) | 
CCCCC(C)C(=O)O (stereo not given) | 13.7% (inactive) | 
CC(=O)OC(C)c1ccccc1 (stereo not given) | -12.2% (inactive) | 
C=C[Si](C)(C)O[Si](C)(C)C=C | -6.84% (inactive) | 
CCCCC[Si](OCC)(OCC)OCC |  | 48.6 µM (active)

Assay: qHTS assay to test for compound auto fluorescence at 590 nm (red) in HepG2 cells (AID 720674; active = well fitted curve in the direction sought with a large enough effect in the repeat runs; an effect the other way counts as inactive or inconclusive)
Settings: HepG2 autofluorescence, red 540/590 nm, 1 h; series mostly up to 91.3 µM; fluorescence, relative to Rose Bengal: at the top concentration
How it was run: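 Seeding: 2,000 HepG2 cells/well, MEM/10% FBS, overnight 37 C. Dosing: compound vs DMSO. Incubation: 1 hr, 37 C, 5% CO2. Read: fluorescence 540 ex/590 em, Rose Bengal sodium as red reference.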

Compound | fluorescence, relative to Rose Bengal | outcome
O=C(COCCOCCOCC(=O)Nc1c(I)cc(I)c(C(=O)O)c1I)Nc1c(I)cc(I)c(C(=O)O)c1I | 0.0341% [at 46 µM] (inactive) | 
C=C(C)C(=O)OC | -0.321% (inactive) | 
CC1=CC[C@H](CC=O)C1(C)C | 0.156% (inactive) | 
C=C(C)[C@@H]1CC[C@@H](C)C[C@@H]1O | -0.121% (inactive) | 
COCCOCCOCCOC | 0.111% (inactive) | 
COc1ccc(OC)c(NC(=O)CC(C)=O)c1 | 0.0789% (inactive) | 
CCCCC(=O)N(C)C | -0.0222% (inactive) | 
C1=C\CC/C=C\CC/1 | -0.0089% [at 95.7 µM] (inactive) | 
CCS(=O)(=O)CCn1c([N+](=O)[O-])cnc1C | 0.187% [at 18.6 µM] (inactive) | 
CC(Cl)COP(=O)(OCC(C)Cl)OCC(C)Cl (stereo not given) | -0.265% (inactive) | 
CCCCC(C)C(=O)O (stereo not given) | -0.0129% (inactive) | 
CCCCC/C=C/CC(=O)OC | -0.0976% (inactive) | 
C=C(C)C(=O)OCCCCCCOC(=O)C(=C)C | 0.0492% (inactive) | 
NS(=O)(=O)c1ccc(Cl)c(S(N)(=O)=O)c1 | 0.525% [at 46 µM] (inactive) | 
CC(C)SCc1ccco1 | -0.169% [at 46 µM] (inactive) | 
F[Si-2](F)(F)(F)(F)F |  | inactive
CCC(O)C(C)(C)C (stereo not given) | 0.14% [at 95.7 µM] (inactive) | 
Cc1ccccc1OCC1CO1 (stereo not given) | -0.0945% (inactive) | 

Compound | fluorescence, relative to Rose Bengal | outcome
Cc1nc(C)nc(N2C[C@@H](C)N(c3ccnc([C@@H](C)O)n3)[C@@H](C)C2)n1 | -0.139% [at 46 µM] (inactive) | 
CC(=O)OC(C)c1ccccc1 (stereo not given) | -0.207% (inactive) | 
O=C(O)c1ccccc1C(=O)OCc1ccccc1 | -0.0235% (inactive) | 
C=COCCOCCOC=C | -0.204% (inactive) | 
CCCCCCCCOC(C)=O | -0.103% (inactive) | 
CCN(Cc1cccc(S(=O)(=O)O)c1)c1ccccc1 | -0.186% (inactive) | 
O=C(CN1CCN(Cc2ccc3c(c2)OCO3)CC1)N1c2ccccc2Sc2ccccc21 | 0.141% [at 46 µM] (inactive) | 
CC(=O)N(CC(O)CO)c1c(I)c(C(=O)NCC(O)CO)c(I)c(C(=O)NCC(O)CO)c1I (stereo not given) | -0.631% [at 46 µM] (inactive) | 
CC1=NN(c2ccc(S(=O)(=O)O)cc2)C(=O)C1N=Nc1ccccc1 (stereo not given) | -0.198% (inactive) | 
C=CCOCC(CO)(COCC=C)COCC=C | 0.108% (inactive) | 
C=C[Si](C)(C)O[Si](C)(C)C=C | -0.251% (inactive) | 
CCCCC[Si](OCC)(OCC)OCC | -0.108% (inactive) | 
O=C(O)c1ccccc1C(=O)Nc1ccc(S(=O)(=O)Nc2nccs2)cc1 | 0.671% [at 46 µM] (inactive) | 
Nc1cc(S(=O)(=O)O)ccc1S(=O)(=O)O | -0.258% (inactive) | 
O=CN1CCOCC1 | -0.0121% (inactive) | 
CCCCOC(=O)C(C)OC(=O)CCC (stereo not given) | -0.131% (inactive) | 
CC(=O)OC(C(=O)c1ccccc1)c1ccccc1 (stereo not given) | -0.0592% (inactive) | 
